Data as given in PubChem BioAssay (NCATS).
Records with an inconclusive call do not appear. Active and inactive are the calls of the source. Unless noted, calls follow the shape of the dose curve; as a rule, active = well fitted curve in the direction sought with a large enough effect; inconclusive = small, poorly fitted or top-dose-only effect, or another doubt; inactive = no such curve, though single readings can be large; an effect the other way counts as inactive or inconclusive.

What was measured:
[1] = AP1 Signaling Pathway (AID 357; active = well fitted curve in either direction with a large enough effect, not every such curve was filed as active;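 also: ME-180 reporter cells stimulated with EGF at its EC50 level; % is scaled to controls: 0 for no effect and ±100 for the full control effect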); details: ME-180 AP-1-bla reporter, EGF-induced, beta-lactamase ratio, 5 h; at 17.2 µM (top of the series) unless noted
Procedure, shortened: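 First, ME-180 AP-1-bla cells were cultured overnight at 37 °C in low-serum Opti-MEM. Next, titrated compounds with EC50 EGF were incubated 5 hours. Finally, CCF4 was added for 2.5 hours and the 460/530 nm ratio recorded.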

[2] = NFAT Signaling Pathway (AID 444; active = well fitted curve in either direction with a large enough effect, not every such curve was filed as active;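 also: carbachol stimulus at about its EC50 of 1 µM final; % is scaled to controls: 0 for no effect and ±100 for the full control effect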); details: Jurkat NFAT-bla M1, carbachol, beta-lactamase ratio, 5 h; at 17.2 µM (top of the series) unless noted
Procedure, shortened: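 Jurkat cells with NFAT-driven β-lactamase reporter and co-expressed M1 receptor, stimulated with carbachol (final 1 uM, ~EC50), compound titration, 5 h at 37 °C. CCF4 loaded 1 h at RT; 460/530 nm ratio gave %activity and AC50.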

[3] = biological target: Glucocorticoid receptor (Homo sapiens) (UniProt P04150); test: GR-GFP Redistribution (AID 450;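 active = compounds whose dose series gives a full or clear partial fitted curve of increased nuclear translocation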; also: potency is read from the fitted curve at half-maximal effect); details: U2OS GR-GFP nuclear translocation, laser cytometry, 2 h
Sequence of Glucocorticoid receptor (Homo sapiens) (P04150 whole entry, looked up, the tested form may be a part): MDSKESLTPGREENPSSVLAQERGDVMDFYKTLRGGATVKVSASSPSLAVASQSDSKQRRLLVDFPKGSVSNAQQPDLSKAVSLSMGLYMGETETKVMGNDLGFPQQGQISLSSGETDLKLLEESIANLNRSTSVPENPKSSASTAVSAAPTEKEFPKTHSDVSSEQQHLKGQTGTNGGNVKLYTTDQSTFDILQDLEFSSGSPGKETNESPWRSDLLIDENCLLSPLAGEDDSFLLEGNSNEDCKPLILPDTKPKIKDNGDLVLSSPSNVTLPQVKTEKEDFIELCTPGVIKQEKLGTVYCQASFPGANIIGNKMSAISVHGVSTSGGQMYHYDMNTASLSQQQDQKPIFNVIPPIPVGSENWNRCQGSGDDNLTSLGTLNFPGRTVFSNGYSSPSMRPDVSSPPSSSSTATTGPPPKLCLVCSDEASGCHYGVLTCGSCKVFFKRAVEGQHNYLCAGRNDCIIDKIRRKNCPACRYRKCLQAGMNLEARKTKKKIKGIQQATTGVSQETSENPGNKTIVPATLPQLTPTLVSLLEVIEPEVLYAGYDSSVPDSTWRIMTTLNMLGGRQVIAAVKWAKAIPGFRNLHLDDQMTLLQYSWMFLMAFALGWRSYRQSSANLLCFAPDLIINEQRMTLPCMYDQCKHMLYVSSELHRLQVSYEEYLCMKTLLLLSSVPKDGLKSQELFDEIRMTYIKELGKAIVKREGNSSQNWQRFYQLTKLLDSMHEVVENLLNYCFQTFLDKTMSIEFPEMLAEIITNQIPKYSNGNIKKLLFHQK

[4] = biological target: Mitogen-activated protein kinase 10 (Mus musculus) (UniProt Q61831); test: JNK3 AlphaScreen Assay (AID 530; active = well fitted curve in either direction with a large enough effect, not every such curve was filed as active;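 also: kinase came from lysate of stimulated human HepG2 cells; signal reports phosphorylation of biotinylated GST-cJun 1-79 at Ser73 with 10 µM ATP; % is scaled to controls: 0 for no effect and ±100 for the full control effect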)
Procedure, shortened: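 HepG2 lysate (IL-1b/TNFa pre-activated) + biotin-GST-cJun 1-79 + anti-pSer73 cJun; cpd titration, 15 min RT; ATP 10 uM start; Tris pH 7.6, MgCl2, DTT, vanadate; beads in EDTA buffer; AlphaScreen.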

[5] = biological target: 3',5'-cyclic-AMP phosphodiesterase 4B (Homo sapiens) (UniProt Q07343); test: qHTS Assay for Inhibitors of PDE-IV (AID 607; active = well fitted activation curve with a large enough effect in the main read-out, with a control signal flat, not every such curve was filed as active; also: % of control where 0% means no effect)
Sequence of 3',5'-cyclic-AMP phosphodiesterase 4B (Homo sapiens) (Q07343 whole entry, looked up): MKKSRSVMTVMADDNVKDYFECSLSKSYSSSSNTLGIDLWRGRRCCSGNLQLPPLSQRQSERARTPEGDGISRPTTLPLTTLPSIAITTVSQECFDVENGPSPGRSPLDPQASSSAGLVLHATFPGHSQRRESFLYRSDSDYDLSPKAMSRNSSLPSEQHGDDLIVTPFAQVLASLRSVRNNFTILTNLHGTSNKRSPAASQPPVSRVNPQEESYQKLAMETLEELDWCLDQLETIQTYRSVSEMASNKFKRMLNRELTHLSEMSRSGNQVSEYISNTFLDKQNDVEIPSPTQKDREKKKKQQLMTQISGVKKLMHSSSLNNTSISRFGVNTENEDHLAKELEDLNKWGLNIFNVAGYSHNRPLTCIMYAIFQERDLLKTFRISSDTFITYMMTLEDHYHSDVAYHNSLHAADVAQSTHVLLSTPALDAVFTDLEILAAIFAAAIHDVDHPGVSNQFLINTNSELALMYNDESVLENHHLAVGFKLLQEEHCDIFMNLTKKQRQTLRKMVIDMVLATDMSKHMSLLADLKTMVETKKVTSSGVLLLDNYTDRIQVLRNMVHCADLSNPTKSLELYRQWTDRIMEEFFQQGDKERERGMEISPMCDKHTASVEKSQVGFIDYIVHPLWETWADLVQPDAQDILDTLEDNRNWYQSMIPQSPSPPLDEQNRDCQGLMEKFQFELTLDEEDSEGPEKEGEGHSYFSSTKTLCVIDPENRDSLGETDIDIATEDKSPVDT
Procedure, shortened: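 The readout is membrane depolarisation from a cAMP-sensing CNG channel, detected with a potential dye at ex 535/em 590. Cells were HEK293-derived (endogenous PDE-IV) at 1000 cells/well, titrated up to 22.9 uM final.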

[6] = biological target: Guanine nucleotide-binding protein G(i) subunit alpha-1 (Homo sapiens) (UniProt P63096); test: qHTS Assay for Inhibitors of RGS12 GoLoco Motif Activity (Green Fluorophore) (AID 879); also: potency is read from the fitted curve at half-maximal effect
Sequence of Guanine nucleotide-binding protein G(i) subunit alpha-1 (Homo sapiens) (P63096 whole entry, looked up): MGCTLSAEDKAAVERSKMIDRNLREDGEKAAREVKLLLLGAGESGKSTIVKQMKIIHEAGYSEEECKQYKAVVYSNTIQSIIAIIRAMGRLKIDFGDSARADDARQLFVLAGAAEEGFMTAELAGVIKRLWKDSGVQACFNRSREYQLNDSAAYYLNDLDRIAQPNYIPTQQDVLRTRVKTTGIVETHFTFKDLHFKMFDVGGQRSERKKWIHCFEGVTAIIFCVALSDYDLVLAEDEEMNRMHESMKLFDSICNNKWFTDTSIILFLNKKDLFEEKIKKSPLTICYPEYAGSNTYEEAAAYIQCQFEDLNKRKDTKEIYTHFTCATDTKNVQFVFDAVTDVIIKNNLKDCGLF
Procedure, shortened: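 A drop in FITC polarization marked displacement of the FITC-tagged RGS12 GoLoco peptide (10 nM) from Gαi1 (50 nM). Compounds were incubated 10 min at room temperature in Tris pH 7.5 buffer containing 150 mM NaCl, 0.1 mM GDP and 0.05% NP40; unlabeled peptide titration served as control.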

[7] = qHTS Assay for Identification of Small Molecule Agonists for Thrombopoietin (TPO) Signaling Pathway (AID 917); also: % is scaled to controls: 0 for no effect and ±100 for the full control effect
Procedure, shortened: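 Stimulation at the TPO EC50 (26 pM final) was used to detect activators. Ba/F3 mouse cells bearing human TPO receptor and a luciferase reporter under the Glycoprotein IIb promoter were exposed to compounds for 24 hrs at 37 C.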

[8] = biological target: Muscarinic acetylcholine receptor M1 (Rattus norvegicus) (UniProt P08482); test: qHTS Assay for Antagonists of Acetylcholine Muscarinic M1 Receptor: Measurement of IP-One Response (AID 944); also: nearly all actives have a fitted effect of over 75% in size
Sequence of Muscarinic acetylcholine receptor M1 (Rattus norvegicus) (P08482 whole entry, looked up): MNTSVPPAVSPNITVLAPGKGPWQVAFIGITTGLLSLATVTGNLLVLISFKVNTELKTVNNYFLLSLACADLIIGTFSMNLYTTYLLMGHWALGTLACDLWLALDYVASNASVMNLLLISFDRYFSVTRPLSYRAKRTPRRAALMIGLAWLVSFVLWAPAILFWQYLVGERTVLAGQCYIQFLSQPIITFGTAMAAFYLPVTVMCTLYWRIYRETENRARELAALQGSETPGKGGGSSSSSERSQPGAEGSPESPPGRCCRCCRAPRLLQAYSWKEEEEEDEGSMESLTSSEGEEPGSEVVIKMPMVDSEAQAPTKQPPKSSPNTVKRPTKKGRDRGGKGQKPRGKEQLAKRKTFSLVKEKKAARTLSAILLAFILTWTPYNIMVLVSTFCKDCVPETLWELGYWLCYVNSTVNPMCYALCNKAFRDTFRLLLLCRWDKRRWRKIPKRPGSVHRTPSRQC
Procedure, shortened: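 Antagonism was measured as loss of carbachol-driven (EC80) IP1 accumulation in CHO cells carrying rat M1, using a homogeneous IP-One TR-FRET kit read at 620 and 665 nm.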

[9] = biological target: Pyruvate kinase PKM (Homo sapiens) (UniProt P14618); test: qHTS Assay for Activators of Human Muscle Pyruvate Kinase (AID 954; active = well fitted curve in the direction sought with a large enough effect, not every such curve was filed as active;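 also: 0% = uninhibited enzyme and -100% = no enzyme or full thiadiazolimine inhibition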)
Sequence of Pyruvate kinase PKM (Homo sapiens) (P14618 whole entry, looked up): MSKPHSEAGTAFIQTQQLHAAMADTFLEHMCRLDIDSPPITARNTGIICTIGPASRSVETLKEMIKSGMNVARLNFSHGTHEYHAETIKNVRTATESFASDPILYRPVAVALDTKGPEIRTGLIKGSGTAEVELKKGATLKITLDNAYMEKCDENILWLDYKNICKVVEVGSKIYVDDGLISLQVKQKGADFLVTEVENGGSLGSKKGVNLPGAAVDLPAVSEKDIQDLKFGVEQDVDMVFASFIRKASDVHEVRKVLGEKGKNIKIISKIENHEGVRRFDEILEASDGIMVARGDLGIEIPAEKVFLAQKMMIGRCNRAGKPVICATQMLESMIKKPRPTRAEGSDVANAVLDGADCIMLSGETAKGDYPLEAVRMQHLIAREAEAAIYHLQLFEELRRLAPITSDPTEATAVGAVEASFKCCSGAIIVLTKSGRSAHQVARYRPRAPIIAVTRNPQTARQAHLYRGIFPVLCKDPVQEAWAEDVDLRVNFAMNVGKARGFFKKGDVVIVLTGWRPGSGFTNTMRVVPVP
Procedure, shortened: (§1)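 PKM2, human, >95% pure, 0.1 nM; PEP 0.5 mM (Km), ADP 0.1 mM; 50 mM imidazole pH 7.2, 50 mM KCl, 0.01% Tween 20, 0.05% BSA; 1 h RT; luciferase luminescence readout.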

[10] = biological target: Alpha-galactosidase (Coffea arabica) (UniProt Q42656); test: Counterscreen for Glucocerebrosidase Inhibitors: qHTS Assay for Coffee Bean alpha-Galactosidase at pH 4.5 (AID 957);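 also: plate controls were enzyme alone for no effect and no enzyme for full effect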
Sequence of Alpha-galactosidase (Coffea arabica) (Q42656 whole entry, looked up): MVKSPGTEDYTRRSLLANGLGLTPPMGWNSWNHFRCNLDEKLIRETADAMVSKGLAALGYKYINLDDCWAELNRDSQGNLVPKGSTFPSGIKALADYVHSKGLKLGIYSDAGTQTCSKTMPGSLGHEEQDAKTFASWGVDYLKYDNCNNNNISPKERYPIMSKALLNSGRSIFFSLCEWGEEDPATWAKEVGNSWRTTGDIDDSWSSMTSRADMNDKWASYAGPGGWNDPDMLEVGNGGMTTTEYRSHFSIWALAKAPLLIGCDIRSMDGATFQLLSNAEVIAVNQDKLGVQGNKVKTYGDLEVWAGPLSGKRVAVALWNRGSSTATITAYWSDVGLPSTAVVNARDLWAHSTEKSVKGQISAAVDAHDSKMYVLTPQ
Procedure, shortened: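 Quantitative HTS of compounds (0.7 nM to 77 uM) against coffee bean alpha-galactosidase at pH 4.5, measuring 4-methylumbelliferone fluorescence released from 80 uM substrate.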

[11] = biological target: Alpha-galactosidase A (Homo sapiens) (UniProt P06280); test: Counterscreen for Glucocerebrosidase Inhibitors: qHTS Assay for Human alpha-Galactosidase at pH 4.5 (AID 992); also: 0% is about no effect
Sequence of Alpha-galactosidase A (Homo sapiens) (P06280 whole entry, looked up): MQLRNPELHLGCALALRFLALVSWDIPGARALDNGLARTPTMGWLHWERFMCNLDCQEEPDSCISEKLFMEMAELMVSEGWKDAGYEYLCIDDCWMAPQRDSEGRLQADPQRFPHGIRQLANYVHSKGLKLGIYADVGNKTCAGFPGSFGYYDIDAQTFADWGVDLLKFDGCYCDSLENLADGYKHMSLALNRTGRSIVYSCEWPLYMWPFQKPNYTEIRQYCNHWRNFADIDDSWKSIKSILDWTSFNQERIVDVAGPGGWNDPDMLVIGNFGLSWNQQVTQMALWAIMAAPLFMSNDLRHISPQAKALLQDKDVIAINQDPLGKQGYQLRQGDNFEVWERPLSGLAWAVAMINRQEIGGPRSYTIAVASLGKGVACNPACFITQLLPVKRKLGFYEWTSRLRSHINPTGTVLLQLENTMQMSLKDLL
Procedure, shortened: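 Fluorogenic 4-MU alpha-D-galactoside (80 uM) hydrolysis, 2 nM enzyme, pH 4.5 citrate buffer + 0.005% Tween-20; 20 min RT; NaOH/glycine pH 10 stop; Ex365/Em440. Compounds titrated 0.7 nM–77 uM; Hill-equation AC50.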

[12] = biological target: alpha-glucosidase (Oryza sativa, rice) (UniProt Q653V4); test: Counterscreen for Glucocerebrosidase Inhibitors: qHTS Assay for Rice alpha-Glucosidase at pH 5.0 (AID 997);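 also: 0% = full activity with enzyme and -100% = basal without enzyme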
Procedure, shortened: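 Endpoint fluorogenic assay at pH 5.0: compounds (0.7 nM to 77 uM) titrated against 4 nM rice enzyme and 400 uM 4-MU-alpha-glucoside for 20 min at room temperature; NaOH/glycine stop, read ex 365/em 440 nm, Hill-fitted AC50.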

[13] = biological target: Alpha-galactosidase (Coffea arabica) (UniProt Q42656); test: Counterscreen for Glucocerebrosidase Inhibitors: qHTS Assay for Coffee Bean alpha-Galactosidase at pH 5.9 (AID 998);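 also: plate controls were uninhibited enzyme for no effect and no-enzyme basal signal for full effect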
Procedure, shortened: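 Enzyme 2 nM + cpd (0.7 nM–77 uM titration) + 4-MU-alpha-Gal 80 uM, pH 5.9 citrate/Tween-20, RT 20 min, NaOH/glycine stop pH 10, fluor 365/440. Normalized to no-enzyme and full-activity controls; Hill-fit AC50.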

[14] = biological target: Glucocorticoid receptor (Homo sapiens) (UniProt P04150); test: GR-EFC Redistribution (AID 451; calls by dose curve; also: potency is read from the fitted curve at half-maximal effect); details: CHO-K1 GR-EFC translocation, beta-gal luminescence, 2 h
Procedure, shortened: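 CHO-K1 cells expressing nuclear EA and GR-ED fragments of b-gal; compounds titrated up to 46 uM final, 2 h at 37 C. GR nuclear translocation read as complemented b-gal luminescence after 1 h RT detection.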

[15] = biological target: Cytochrome P450 3A4 (Homo sapiens) (UniProt P08684); test: qHTS Assay for Activators of Cytochrome P450 3A4 (AID 885); also: nearly all actives have a fitted effect of over 65% in size
Sequence of Cytochrome P450 3A4 (Homo sapiens) (P08684 whole entry, looked up): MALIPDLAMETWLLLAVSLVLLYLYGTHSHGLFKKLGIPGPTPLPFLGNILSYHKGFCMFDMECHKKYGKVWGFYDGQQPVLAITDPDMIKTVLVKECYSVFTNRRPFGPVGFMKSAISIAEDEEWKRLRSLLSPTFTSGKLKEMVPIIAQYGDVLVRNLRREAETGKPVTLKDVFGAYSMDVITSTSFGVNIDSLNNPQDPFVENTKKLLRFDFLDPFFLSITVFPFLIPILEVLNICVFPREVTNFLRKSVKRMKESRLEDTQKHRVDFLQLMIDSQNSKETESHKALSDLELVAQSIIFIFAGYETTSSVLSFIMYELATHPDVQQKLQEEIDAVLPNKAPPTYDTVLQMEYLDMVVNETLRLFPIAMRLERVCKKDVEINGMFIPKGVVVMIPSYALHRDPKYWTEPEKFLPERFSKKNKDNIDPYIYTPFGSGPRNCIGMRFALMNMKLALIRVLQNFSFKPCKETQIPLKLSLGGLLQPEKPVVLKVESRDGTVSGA
Procedure, shortened: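 Activators are scored by enhanced luminescence from CYP3A4 conversion of luciferin-PPXE (25uM, equal to KM) to luciferin, after 60 min at RT with an NADPH-regenerating system.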

[16] = biological target: Cytochrome P450 2D6 (Homo sapiens) (UniProt P10635); test: qHTS Assay for Inhibitors and Substrates of Cytochrome P450 2D6 (AID 891);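 also: luciferin methyl ether substrate demethylated by CYP2D6 with NADPH regeneration; % is scaled to controls: 0 for no effect and ±100 for the full control effect; nearly all actives have a fitted effect of over 60% in size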
Procedure, shortened: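 Luminescent read-out of luciferin formed by 5 nM human CYP2D6 demethylating 30 uM Luciferin-ME EGE (Km level) over 60 min at room temperature after NADPH regeneration addition. Data normalized to full inhibition by 1.43 uM quinidine.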

[17] = biological target: Cytochrome P450 2C19 (Homo sapiens) (UniProt P33261); test: qHTS Assay for Inhibitors and Substrates of Cytochrome P450 2C19 (AID 899); also: % is scaled to controls: 0 for no effect and ±100 for the full control effect; nearly all actives have a fitted effect of over 60% in size
Procedure, shortened: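 Luminescent read-out of luciferin formed from Luciferin-H EGE (10uM, equal to KM). Enzyme 5nM in 50mM KPO4; compound added, 10 min at 37C, then NADPH regenerating system for 60 min at 37C. Full inhibition defined by 57uM ketoconazole.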

[18] = biological target: Muscarinic acetylcholine receptor M1 (Rattus norvegicus) (UniProt P08482); test: qHTS Assay for Antagonists of Acetylcholine Muscarinic M1 Receptor: Kinetic Measurement of Intracellular Calcium Response (AID 943); also: nearly all actives have a fitted effect of over 75% in size; also: potency is read from the fitted curve at half-maximal effect;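 as to activity change, negative = inhibition: Fluo-4 calcium signal as peak divided by basal fluorescence over 4 min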
Procedure, shortened: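 Quantitative HTS in CHO-M1 (rat receptor) cells: 10 min compound exposure ahead of 100 nM carbachol, Fluo-4 fluorescence followed 4 min, value expressed as peak-to-basal ratio.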

[19] = biological target: Pyruvate kinase PKM (Homo sapiens) (UniProt P14618); test: qHTS Assay for Inhibitors of Human Muscle Pyruvate Kinase (AID 958)
Procedure, shortened: as §1

[20] = Stat Signaling Pathway (AID 446; active = well fitted curve in either direction with a large enough effect, not every such curve was filed as active)
Procedure, shortened: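 Emission at 460 and 530 nm (excitation 405 nm) reports SIE-controlled beta-lactamase in ME-180 cells. Cells received compound with 40 pM IL-6 for 5 hrs at 37 C; data scaled between 300 pM IL-6 and 125 nM JAK-inhibitor controls.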

[21] = qHTS Assay for Identification of Small Molecule Agonists for Hypoxia Response Element Signaling Pathway (AID 914; active = well fitted activation curve with a large enough effect in the signal ratio, with a control signal flat, not every such curve was filed as active; the % refers to the signal ratio; also: % of control where 0% means no effect); details: ME-180 (cervical carcinoma) HRE-bla reporter, beta-lactamase ratio, CoCl2, 17 h; activation: active compounds read high
Procedure, shortened: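 HRE-bla ME-180 assay for agonist-like enhancement of an EC50 CoCl2 stimulus: 17 h at 37 degrees Celsius, CCF4 for 2.5 h, ratiometric 460/530 nm signal converted to %Activity and fitted to AC50.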

[22] = biological target: Tumor susceptibility gene 101 protein (Homo sapiens) (UniProt Q99816); test: qHTS Assay for Iinhibitors of HIV-1 Budding by Blocking the Interaction of PTAP/TSG101: Hit Validation (AID 651600); also: % is scaled to controls: 0 for no effect and ±100 for the full control effect; nearly all actives have a fitted effect of over 70% in size
Sequence of Tumor susceptibility gene 101 protein (Homo sapiens) (Q99816 whole entry, looked up, the tested form may be a part): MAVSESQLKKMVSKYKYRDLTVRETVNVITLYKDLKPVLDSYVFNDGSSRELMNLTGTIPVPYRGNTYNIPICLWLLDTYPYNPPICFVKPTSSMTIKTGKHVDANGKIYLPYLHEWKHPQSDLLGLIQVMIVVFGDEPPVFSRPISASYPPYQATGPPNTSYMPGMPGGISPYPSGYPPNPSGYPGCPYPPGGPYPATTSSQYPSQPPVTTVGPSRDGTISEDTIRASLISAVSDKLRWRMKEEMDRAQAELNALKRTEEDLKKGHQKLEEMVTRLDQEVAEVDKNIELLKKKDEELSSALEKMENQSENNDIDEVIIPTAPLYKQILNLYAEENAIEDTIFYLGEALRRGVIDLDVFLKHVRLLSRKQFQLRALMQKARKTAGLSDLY
Procedure, shortened: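 Fluorescence polarization binding assay: Tsg101 binding domain (10 uM) mixed with compounds and FITC-labeled PTAP peptide (50 nM) in HEPES pH 7.5, 0.15 M NaCl, 0.01% Tween 20, EDTA, TCEP; 20 min at r.t.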

[23] = biological target: Cytochrome P450 1A2 (Homo sapiens) (UniProt P05177); test: p450-cyp1a2 (AID 410; calls by dose curve; also: potency is read from the fitted curve at half-maximal effect)
Procedure, shortened: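 Read-out is luminescence from luciferin produced by CYP1A2 demethylation of Luciferin-ME (100uM, at Km). Detection reagent stopped the 60 min NADPH-dependent reaction; signals were normalized to 57 uM furafylline.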

C[C@@H](Cc1ccc2c(c1)OC(C(=O)O)(C(=O)O)O2)NC[C@H](O)c1cccc(Cl)c1
inactive: activity change, negative = inhibition [1] -9.81% [at 38 µM] | activity change, negative = inhibition [2] 14.6% [at 38 µM] | Potency [3] > 46 µM | outcome [4] | outcome [5] | Potency [6] | outcome [7] | Potency [8] | outcome [9] | outcome [10] | outcome [11] | outcome [12] | outcome [13]

N[C@@H](Cc1cc(O)c(O)cc1O)C(=O)O
inactive: activity change, negative = inhibition [1] -19.5% [at 38 µM] | activity change, negative = inhibition [2] 3.11% [at 38 µM] | Potency [3] > 46 µM | Potency [14] > 46 µM | outcome [5] | Potency [15] | Potency [16] | Potency [17] | Potency [18] | Potency [8] | outcome [10] | Potency [19] | outcome [11] | outcome [12] | outcome [13]
active: Potency [6] 15.8 µM

CC(C)[C@H]1C(=O)N2CCC[C@H]2[C@]2(O)O[C@](NC(=O)[C@@H]3C=C4c5cccc6[nH]cc(c56)C[C@H]4N(C)C3)(C(C)C)C(=O)N12
inactive: activity change, negative = inhibition [1] -19% | outcome [20] | Potency [3] > 20.6 µM

CC1CN=C(Nc2ccc(N(C)C)cc2)S1 (configuration not stated)
inactive: activity change, negative = inhibition [1] 17.8% | activity change, negative = inhibition [2] -26.5% | outcome [20] | Potency [3] > 20.6 µM | activation [21] 1.86%

O[C@@H]1CCCC[C@H]1N1CCC(c2ccccc2)CC1
inactive: activity change, negative = inhibition [1] -6.58% [at 38 µM] | activity change, negative = inhibition [2] -6.89% [at 38 µM] | outcome [20] | Potency [3] > 46 µM | outcome [4] | outcome [5] | Potency [6] | outcome [7] | Potency [8] | outcome [9] | outcome [10] | outcome [11] | outcome [12] | outcome [13]
active: Potency [18] 14.1 µM

CN1CCc2nc3sc(C#N)c(N)c3c(-c3cccs3)c2C1
inactive: activity change, negative = inhibition [1] -0.879% | Potency [3] > 20.6 µM

O=C(COc1ccc2ccccc2c1)N1CCN(C2CCN(Cc3ccccc3)CC2)CC1
inactive: activity change, negative = inhibition [1] 9.29% | outcome [20] | Potency [3] > 20.6 µM

O=C1C2CCN(CC2)[C@@H]1Cc1ccc2ccccc2c1O
inactive: activity change, negative = inhibition [1] 6.63% | outcome [20] | Potency [3] > 20.6 µM

C=CCn1c(O)c(C=Nc2ccc(N(CC)CC)cc2)c(=O)[nH]c1=O
inactive: activity change, negative = inhibition [1] -13.2% | outcome [20] | Potency [3] > 20.6 µM

CN1CC=C2C(C#N)=C(N)C(C#N)(C#N)C(c3ccncc3)C2C1 (configuration not stated)
inactive: activity change, negative = inhibition [1] 21.4% | outcome [20] | Potency [3] > 20.6 µM | Potency [22]

C[C@H]1CCCC=CC2C[C@H](O)C[C@@H]2[C@H](O)/C=C\C(=O)O1 (some centres not stated)
inactive: Potency [3] > 46 µM | Potency [14] > 46 µM | outcome [4] | outcome [5]
active: Potency [23] 15.8 µM
